Measurements as given in the supplement of paper PMC7801607.

Legend:
[1] = system: CHO; assay: % viability of CHO cells (MTT); higher = less toxic; details: 48 h
In short: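 CHO cells seeded at 10^6 cells/well were exposed to compound at 2 or 20 µM for 48 h. Survival, as percent of untreated cells, was measured with the colorimetric tetrazolium (MTT) assay.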

[2] = system: HepG2-A16-CD81; assay: % inhibition of HepG2 viability (CellTiter-Glo); higher = more toxic; details: 5 µM
[3] = system: Plasmodium falciparum NF54 stage IV/V gametocytes; assay: % inhibition of gametocyte viability (PrestoBlue); higher = more inhibition; details: 48 h
In short: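 Compound was tested at 1 or 5 µM against Stage IV/V NF54 gametocytes plated at 100 µL/well (2% gametocytaemia, 5% haematocrit). After 48 h of stationary, hypoxic incubation at 37 °C, 10 µL PrestoBlue was added for 2 h before reading 612 nm fluorescence from 70 µL of transferred supernatant. Gametocyte viability inhibition, as a percentage, was scaled against vehicle and kill controls from a single run.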

[4] = system: Plasmodium falciparum NF54 asexual blood stage; assay: % inhibition of asexual blood stage proliferation (pLDH); higher = more inhibition; details: 72 h
In short: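 In 96-well plates, compound at 2 or 20 µM was added to Plasmodium falciparum NF54 ring-stage cultures (1% haematocrit, 2% parasitaemia). Plates were incubated for 72 h at 37 °C in 4% CO2, 3% O2 and 93% N2, and survival was then read at 620 nm using the parasite lactate dehydrogenase assay. Inhibition of asexual proliferation, expressed as a percentage, was normalised to controls.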

[5] = system: Plasmodium falciparum NF54 stage IV/V gametocytes; assay: % inhibition of gametocyte viability (ATP bioluminescence); higher = more inhibition; details: 24 h
In short: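 Density gradients were used to enrich stage IV/V NF54 gametocytes, which were then seeded into 96-well plates at 30,000 per well with compound at 1 or 5 µM. The plates were incubated at 37 °C for 24 h, and ATP was measured with the Promega BacTiter Glo bioluminescence system. Percent inhibition of gametocyte viability was normalised to the plate controls from a single run.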

[6] = system: Plasmodium falciparum NF54 stage IV/V gametocytes; assay: % inhibition of gametocyte viability (luciferase reporter); higher = more inhibition; details: 48 h
In short: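 Percent inhibition came from luminescence and was normalised to controls in a single run. Gametocytes (stage IV/V, NF54-Pfs16-GFP-Luc line, 2% gametocytaemia, 2% haematocrit) were treated with compound at 1 or 5 µM and incubated for 48 h at 37 °C without agitation under hypoxia. Readings used 30 µL lysate with 30 µL Promega luciferin substrate on a GloMax-Multi+ reader, integrating for 10 s.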

[7] = system: Plasmodium berghei ANKA liver stage in HepG2-A16-CD81; assay: % inhibition of liver stage parasite viability (luciferase); higher = more inhibition; details: 5 µM; 48 h
Experimental: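 Single-concentration screen of the MMV Pandemic Response Box. P. falciparum NF54 asexual blood stages: pLDH assay, 72 h at 37 °C, 2 and 20 µM, n=2. Stage IV/V gametocytes (NF54): luciferase reporter (NF54-Pfs16-GFP-Luc, 48 h), ATP bioluminescence (24 h) and PrestoBlue (48 h) at 1 and 5 µM, n=1. P. berghei liver stage (luciferase in HepG2-A16-CD81, 48 h post infection) at 5 µM, n=4. All normalised to DMSO and kill controls as % inhibition.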
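Wherever % inhibition of HepG2 viability (CellTiter-Glo) is given: HepG2-A16-CD81 hepatoma cells plated as in the liver-stage assay but without sporozoites, with DMSO wells as negative and 25 µM puromycin as positive control.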

SMILES	% viability of CHO cells ([1]; 2 µM)	% viability of CHO cells ([1]; 20 µM)	% inhibition of HepG2 viability [2]	% inhibition of gametocyte viability ([3]; 1 µM)	% inhibition of gametocyte viability ([3]; 5 µM)	% inhibition of asexual blood stage proliferation ([4]; 2 µM)	% inhibition of asexual blood stage proliferation ([4]; 20 µM)	% inhibition of gametocyte viability ([5]; 1 µM)	% inhibition of gametocyte viability ([5]; 5 µM)	% inhibition of gametocyte viability ([6]; 1 µM)	% inhibition of gametocyte viability ([6]; 5 µM)	% inhibition of liver stage parasite viability [7]
CNCC(=O)OCc1cccnc1N(C)C(=O)OC(C)[n+]1cnn(C[C@](O)(c2cc(F)ccc2F)[C@@H](C)c2nc(-c3ccc(C#N)cc3)cs2)c1 (some centres undefined)	94.9%	98.8%	14.7%	8.15%	23.3%	0.721%	37.7%	< 0%	< 0%	< 0%	< 0%	29.6%
COc1ccc(CNC(=O)C(NS(=O)(=O)c2ccc3nc(C)sc3c2)C(C)C)cc1 (centres undefined)	105%	75.8%	3.43%	48.7%	50.8%	81.6%	111%	< 0%	< 0%	13.6%	< 0%	21.7%
Cc1oncc1C(=O)Nc1ccc(C(F)(F)F)cc1	113%	96.1%	-5.44%	< 0%	< 0%	50.7%	38%	12%	< 0%	23.8%	45.6%	-59.9%
O=c1[nH]c(=O)n(Cc2cccc(Oc3ccccc3)c2)cc1Nc1ccccc1	116%	65.4%	7.38%	< 0%	< 0%	-152%	47.8%	< 0%	< 0%	< 0%	< 0%	-3.63%
CC(C)C(=O)N[C@H]1[C@H]([C@H](O)[C@H](O)CO)OC(C(=O)O)=C[C@@H]1N=[N+]=[N-]	91.9%	113%	5.84%	< 0%	14.9%	9.36%	29.6%	1.53%	< 0%	< 0%	< 0%	10.3%
Cc1cc(O)c2c(c1)C(=O)c1c(I)c(O)c(I)c(O)c1C2=O	81.3%	64.1%	4.29%	< 0%	< 0%	30.5%	64.9%	< 0%	< 0%	< 0%	6.19%	-49.9%
NC(=O)c1ccc(I)c([N+](=O)[O-])c1	110%	112%	14.3%	17.8%	30.4%	1.16%	51.2%	< 0%	< 0%	0.24%	< 0%	20.9%
Fc1ccc2c(/C=C/c3nnn[nH]3)c[nH]c2c1	80.4%	75%	2%	4.4%	18.3%	7.6%	10.8%	< 0%	< 0%	< 0%	4.42%	7.99%
O=C(O)c1ccc(-c2ccc(O[C@H]3O[C@H](CO)[C@@H](O)[C@H](O)[C@@H]3O)cc2)cc1	94%	102%	-2.59%	< 0%	3.77%	0.633%	16.6%	< 0%	< 0%	< 0%	12.4%	29.4%
OCCC#Cc1nc(-c2ccc(F)cc2)c(-c2ccncc2)n1CCCc1ccccc1	107%	83%	5.38%	< 0%	30.5%	15.3%	83%	1.66%	8.02%	5.66%	32.2%	36.6%
Nc1nc(Nc2ccc3nc(-c4ccc(F)cc4)cc(N)c3c2)cc(-c2ccccc2)n1	-4.05%	-8.47%	-4.55%	32.5%	84.6%	83%	96.9%	95.5%	95%	98.5%	98.6%	13.6%
CC[C@H](CO)Nc1nc(NCc2ccccc2)c2ncn(C(C)C)c2n1	157%	60.7%	10.6%	< 0%	< 0%	-11.2%	88%	1.02%	< 0%	6.71%	< 0%	26.6%
CN(C)CC(=O)Nc1ccc2[nH]c(=O)c3ccccc3c2c1	97.8%	109%	-2.53%	< 0%	< 0%	24.3%	32.5%	11.1%	2.31%	< 0%	4.93%	9.83%
COCCn1cnc2c(=O)[nH]c(Nc3ccccc3)nc21	103%	63.9%	5.25%	< 0%	0.985%	28.3%	62.8%	7.08%	5.85%	14.5%	5.09%	7.54%
CC(=O)O[C@H]1C[C@@]2(C)[C@@H](C[C@@H](O)[C@H]3[C@@]4(C)CC[C@@H](O)[C@@H](C)[C@@H]4CC[C@@]32C)/C1=C(\CCC=C(C)C)C(=O)O	108%	97.1%	-0.207%	< 0%	2%	1.38%	9.02%	< 0%	< 0%	< 0%	< 0%	36.2%
CO[C@@]1(NC(=O)Cc2cccs2)C(=O)N2C(C(=O)O)=C(COC(N)=O)CS[C@@H]21	114%	143%	-4.03%	11.3%	20.3%	20%	88.8%	0.48%	< 0%	< 0%	2.58%	11.5%
Cc1cccc(C)c1C(=O)Nc1nc(-c2ccccn2)cc2ccccc12	104%	17.3%	32.4%	13.5%	53.2%	79.3%	104%	73.4%	90.8%	< 0%	68.3%	73.3%
COc1c(NC(=O)[C@H]2CC[C@@H](COc3ccc([N+](=O)[O-])cc3)CC2)c(F)cc2c(=O)c(C(=O)O)cn(C3CC3)c12	104%	102%	-1.96%	< 0%	23%	8.56%	70%	0.404%	< 0%	< 0%	9%	46.8%
C[C@H](NC(CC(=O)c1ccccc1C(F)(F)F)C(=O)O)c1ccccc1 (some centres undefined)	119%	58.9%	0.323%	20.3%	77.3%	34.4%	108%	11.3%	35.8%	< 0%	56.4%	36.5%

SMILES	% viability of CHO cells ([1]; 2 µM)	% viability of CHO cells ([1]; 20 µM)	% inhibition of HepG2 viability [2]	% inhibition of gametocyte viability ([3]; 1 µM)	% inhibition of gametocyte viability ([3]; 5 µM)	% inhibition of asexual blood stage proliferation ([4]; 2 µM)	% inhibition of asexual blood stage proliferation ([4]; 20 µM)	% inhibition of gametocyte viability ([5]; 1 µM)	% inhibition of gametocyte viability ([5]; 5 µM)	% inhibition of gametocyte viability ([6]; 1 µM)	% inhibition of gametocyte viability ([6]; 5 µM)	% inhibition of liver stage parasite viability [7]
Cc1ccc(C)c(OCCCCCCN2C[C@H](O)[C@@H](O)[C@H](O)[C@H]2CO)c1	111%	110%	4.29%	< 0%	< 0%	8.28%	41.4%	1.96%	< 0%	5.24%	11%	11.6%
O=c1cc(NCCCN[C@@H]2CCOc3c(Br)cc(Br)cc32)[nH]c2ccsc12	275%	54.3%	21.6%	17.8%	12.4%	42.9%	78.3%	< 0%	< 0%	< 0%	11.8%	74.7%
Nc1nc(-c2ccccc2)nc2c1ncn2[C@@H]1O[C@H](COS(=O)(=O)NC(=O)c2ccccc2O)[C@@H](O)[C@H]1O	102%	129%	3.69%	16.3%	11%	19.4%	71.1%	< 0%	< 0%	< 0%	< 0%	2.37%
CCOC(=O)Nc1cc(NC(C)CC(C)CN(CC)CC)c2nc(-c3ccccc3)c(-c3ccccc3)nc2n1 (centres undefined)	94%	116%	12.9%	26.4%	51.1%	37.7%	54.6%	28%	75%	< 0%	51.1%	55.5%
Nc1nc(=O)c(Br)c(-c2cccc(Cl)c2)[nH]1	102%	109%	6.4%	9.16%	21%	18.2%	68.9%	4.05%	< 0%	< 0%	5.01%	-7.9%
COC(=O)Nc1nc2cc(Sc3ccccc3)ccc2[nH]1	103%	101%	32.9%	< 0%	11.8%	-7.16%	5.37%	3.38%	< 0%	< 0%	< 0%	-25.4%
CCCCCc1ccc(C(=O)NCCn2cc(CCCCCc3cnc(N)[nH]3)nn2)cc1	125%	153%	2.88%	< 0%	63.4%	72.9%	96.5%	< 0%	< 0%	< 0%	< 0%	37.7%
CCc1cc(CCC(=O)Nc2ccccc2O)c(=O)[nH]c1C	90.7%	106%	0.672%	5.05%	16.3%	-8.67%	47.7%	< 0%	< 0%	< 0%	< 0%	17.8%
O=C(Nc1ccc(N2CCN(C(=O)c3ccccc3)CC2)cc1)c1ccc2c(c1)OCO2	114%	113%	38.8%	5.65%	< 0%	62.9%	44.8%	0.482%	< 0%	9.21%	< 0%	33.5%
C[C@@H]1O[C@@H]1P(=O)(O)O	107%	72.6%	-3.69%	< 0%	36.1%	-0.28%	11.5%	< 0%	< 0%	< 0%	4.89%	-6.92%
N[C@H]1CCC[C@H]1C(=O)O	109%	145%	-8.85%	35.6%	26.5%	31.3%	18.9%	< 0%	< 0%	< 0%	< 0%	15.8%
O[C@@](Cn1cnnn1)(c1ccc(F)cc1F)C(F)(F)c1ccc(-c2ccc(OCC(F)(F)F)cc2)cn1	92.3%	95.9%	13%	1.61%	22.4%	7.2%	82.5%	< 0%	25.9%	< 0%	3.57%	40%
C[C@@H](c1nc(-c2ccc(C#N)cc2)cs1)[C@](O)(Cn1cncn1)c1ccc(F)cc1F	92.5%	99.8%	3.07%	12.4%	15%	-2.05%	34.3%	2.16%	< 0%	< 0%	< 0%	-4.98%
O=C(NCCN1CCCCC1)c1cccc(C(F)(F)F)c1	96.7%	-13%	1.19%	< 0%	< 0%	16.9%	78.6%	< 0%	2.48%	12.3%	< 0%	20.2%
C=C[C@]1(C)C[C@@H](OC(=O)CS[C@@H]2C[C@H]3CC[C@@H](C2)N3C)[C@]2(C)[C@H](C)CC[C@]3(CCC(=O)[C@H]32)[C@@H](C)[C@@H]1O	77.8%	48.9%	7.56%	< 0%	2.51%	68.8%	104%	1.57%	7.83%	< 0%	< 0%	53%
CCc1ccc(C2CC(C(F)(F)F)n3ncc(C(=O)NCc4ccc(OC)cc4)c3N2)cc1 (centres undefined)	83%	61.2%	8.05%	< 0%	34.6%	37.2%	67.7%	2.93%	4.83%	< 0%	6.49%	32.1%
CNC(=O)C1O[C@@H](n2cnc3c(NCc4cccc(I)c4)nc(Cl)nc32)[C@H](O)[C@@H]1O (some centres undefined)	97.5%	132%	-10.3%	12.5%	24.1%	33.8%	63%	< 0%	< 0%	< 0%	< 0%	19.8%
Cc1ccn2c(C(=O)NCc3ccccc3)c(C)nc2c1	276%	53.7%	-0.843%	3.75%	36.6%	44.3%	74.9%	< 0%	< 0%	2.75%	0.0756%	20.4%
